HPGD inh – inhibitors of human 15-hydroxyprostaglandin dehydrogenase (HPGD) | hit rate 4.3% among 150,000 | purified HPGD, NADH fluorescence kinetic, PGE2 substrate | Potency, µM, without a hit: at the top dose activity change, negative = inhibition, actives largely listed as inhibitors | P15428; further: potency means the concentration at half of the fitted maximal effect
Target sequence (P15428 whole entry, looked up): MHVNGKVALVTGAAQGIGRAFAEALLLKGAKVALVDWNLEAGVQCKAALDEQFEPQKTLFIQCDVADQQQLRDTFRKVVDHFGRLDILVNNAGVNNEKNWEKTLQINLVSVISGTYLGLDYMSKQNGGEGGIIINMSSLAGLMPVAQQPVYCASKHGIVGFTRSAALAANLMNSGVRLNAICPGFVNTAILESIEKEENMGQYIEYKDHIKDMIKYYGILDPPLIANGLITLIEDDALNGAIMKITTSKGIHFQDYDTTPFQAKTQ
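20 nM HPGD preincubated 15 min at room temperature with compound in 50 mM Tris-HCl pH 8, 0.01% Tween 20. Started with 1 mM NAD+ and 30 uM prostaglandin E2; NADH fluorescence (360/450 nm) read 5 times over 30-s intervals, last minus first.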
PNC assembly inh – inhibitors of perinucleolar compartment assembly; hit rate 3.1% among 140,000; activity change (PNC), negative = inhibition, % at 10 µM; PC3M PTB-GFP, PNC prevalence imaging, 16 h; stronger effect = lower value;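 active means readout at or below -70, meaning at least 70% loss of cells showing the perinucleolar compartment, a nuclear body marking cancer cells; inconclusive means readout between -30 and a set limit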;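 further: plate controls were DMSO wells for no effect and camptothecin positive control wells for full effect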
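Read-out is percentage of cells bearing a perinucleolar compartment, from automated 20x imaging of fixed, Hoechst-stained PC3M PTB-GFP cells. Cells were seeded 4 h, then exposed 16 h to compound (23 nl of library stock) in duplicate plates.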
ALDH1A1 inh – ALDH1A1 (human) enzyme inhibition. P00352. Purified ALDH1A1, NADH fluorescence, propionaldehyde substrate. Potency, µM (doses to about 75.3 µM), for the others: top-dose activity, negative = inhibition, actives largely listed as inhibitors. hit rate 7.3% among 220,000. AID 1030;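 further: potency means the concentration at half of the fitted maximal effect; plate controls were no enzyme wells and a reference inhibitor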
KDM4E inh – JMJD2E (human) inhibition | B2RXH2 | JMJD2E catalytic domain, FDH-coupled NADH fluorescence (FDH is formaldehyde dehydrogenase) | Potency, µM (titrated, usually from 57.1 µM), inactives show at the top dose activity change, negative = inhibition, actives largely listed as inhibitors | hit rate 1.6% among 230,000;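 further: potency means the concentration at half of the fitted maximal effect; 0% = wells with enzyme and -100% = buffer wells without enzyme; nearly all actives have a fitted effect of over 50% in size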
Target sequence (B2RXH2 1-337 limits assumed): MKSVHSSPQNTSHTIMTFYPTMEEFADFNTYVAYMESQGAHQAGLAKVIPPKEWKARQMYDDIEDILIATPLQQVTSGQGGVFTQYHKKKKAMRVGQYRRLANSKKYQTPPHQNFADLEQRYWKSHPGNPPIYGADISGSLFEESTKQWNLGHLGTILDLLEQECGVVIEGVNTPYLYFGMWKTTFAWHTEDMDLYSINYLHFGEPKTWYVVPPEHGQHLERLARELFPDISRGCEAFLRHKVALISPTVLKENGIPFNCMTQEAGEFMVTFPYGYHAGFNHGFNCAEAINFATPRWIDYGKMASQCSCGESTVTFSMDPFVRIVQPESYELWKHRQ
* marks the source's active call; other numbers are inactive results; [ ] = remark or other dose. An excerpt weighted towards active compounds, which were near 11% of everything screened. Unless noted, the call rests on the fitted dose curve; in most records, active means well fitted inhibition curve with a large enough effect (not every such curve was filed as active); inconclusive means small, poorly fitted or top-dose-only effect, or another doubt; inactive means no such curve, though single readings can be large or run the other way. Unless noted, on the % scale 0 is the no-effect control and ±100 the full control effect.

COCC(=O)NCc1ccc2c(c1)cc(C)n2C was read as HPGD inh 25µM*, PNC assembly inh -113*, ALDH1A1 inh 2% and KDM4E inh -8%.
Screening COc1ccc(NC2c3ncccc3C(=O)N2Cc2cccs2)cc1 (centres undefined) returned ALDH1A1 inh 3.2µM* and KDM4E inh 6%.
`Cc1cc2cc(CNC(=O)NC3CCCCC3)ccc2[nH]1` gave HPGD inh inconclusive, PNC assembly inh 51, ALDH1A1 inh -8% and KDM4E inh -6%.
Screening O=C1CN(C(=O)c2cc([N+](=O)[O-])ccc2Cl)C(c2ccc(F)cc2)c2cc(F)ccc2N1 (centres undefined) returned HPGD inh 0%, PNC assembly inh 29, ALDH1A1 inh -3% and KDM4E inh 7%.
`CC(C)CCOc1ccc(C(=O)CCNC(C)C(=O)O)cc1` (centres undefined) gave HPGD inh -17%, PNC assembly inh 29, ALDH1A1 inh 0.13µM* and KDM4E inh 4%.
For CN1CCN(NC(=O)c2ccc(Br)c(S(=O)(=O)N3CCOCC3)c2)CC1 the results were HPGD inh -15%, PNC assembly inh inconclusive, ALDH1A1 inh 3% and KDM4E inh -10%.
Screening COc1ccc2c(c1)c(C(=O)N1CCN(C)CC1)c(C)n2-c1ccccc1 returned HPGD inh inconclusive, PNC assembly inh 0, ALDH1A1 inh 14µM* and KDM4E inh inconclusive.
Screening N#CNC(=Nc1cccc(F)c1)SCc1cccc(F)c1 returned HPGD inh -1%, PNC assembly inh -16, ALDH1A1 inh 6% and KDM4E inh 1%.
Cc1ccc(C(C2=C(O)CC(C)(C)CC2=O)C2C(=O)CC(C)(C)CC2=O)s1 (centres undefined) was read as HPGD inh 3.2µM*, PNC assembly inh -12, ALDH1A1 inh 8.9µM* and KDM4E inh -14%.
O=C(CSc1nc2ccc(S(=O)(=O)N3CCOCC3)cc2[nH]1)N1CCOCC1 was read as HPGD inh 3.5µM*, PNC assembly inh 24, ALDH1A1 inh 3.5µM* and KDM4E inh -3%.
For Cc1ccc(NC(=O)c2ccc3c(c2)C(=O)N(CC2CCCO2)C3=O)cc1C (centres undefined) the results were ALDH1A1 inh 3.2µM* and KDM4E inh 6%.
`CCCCN1C(=O)C(=O)N(CC(=O)NC2CCCc3ccccc32)C1=O` (centres undefined) gave ALDH1A1 inh -6% and KDM4E inh 3%.
Screening Cc1nc(SCC(=O)Nc2ccnc3ccccc23)n[nH]1 returned HPGD inh -10%, PNC assembly inh 6, ALDH1A1 inh 18µM* and KDM4E inh -5%.
Screening C/C(=N\Nc1ccc([N+](=O)[O-])cc1)c1ccc(-n2nncc2C)cc1 returned HPGD inh 8.9µM*, PNC assembly inh -17, ALDH1A1 inh -13% and KDM4E inh -3%.
For Cc1ccc(-c2cc(C(=O)NC3=NCCS3)c3cc(Br)ccc3n2)o1 the results were HPGD inh 2.5µM*, PNC assembly inh -17, ALDH1A1 inh 0.11µM* and KDM4E inh 8.9µM*.
Screening O=C(CCCn1c(=S)[nH]c2ccsc2c1=O)NCc1ccco1 returned HPGD inh -20%, PNC assembly inh 26, ALDH1A1 inh 4% and KDM4E inh 1%.
Screening O=C1CC(c2ccco2)CC(O)=C1C=NCCN1CCNCC1 (centres undefined) returned HPGD inh -17%, PNC assembly inh -30, ALDH1A1 inh 13µM* and KDM4E inh inconclusive.
`Cc1ccc(NC(=O)Cn2nc(-c3ccccc3Cl)ccc2=O)c(Br)c1` gave ALDH1A1 inh 0% and KDM4E inh 2%.
For CCCNCC1COc2ccccc2O1 (centres undefined) the results were HPGD inh -16%, PNC assembly inh 11, ALDH1A1 inh 12% and KDM4E inh 5%.
`C/C(CC(=O)NCc1ccco1)=N\NC(=O)C(c1ccccc1)c1ccccc1` gave HPGD inh -5%, PNC assembly inh inconclusive, ALDH1A1 inh inconclusive and KDM4E inh 6%.
CCC1OC(=O)C[C@H](O)C(C)[C@@H](O[C@@H]2OC(C)C(O)C(N(C)C)C2O)C(CCN2CC(C)CC(C)C2)CC(C)C(=O)/C=C/C(C)=C\[C@@H]1COC1OC(C)C(O)C(OC)C1OC (some centres undefined) was read as HPGD inh -8%, ALDH1A1 inh 7% and KDM4E inh inconclusive.
COc1cccc(/C=N/Nc2nc3ccccc3[nH]2)c1OC was read as KDM4E inh -26%.
`O=c1c(-c2ccccc2)nc2cncnc2n1Cc1ccccc1Cl` gave HPGD inh -15% and ALDH1A1 inh -2%.
For O=C(CSC1=NC(=O)C(c2ccccc2)C(=O)N1)Nc1ccccc1[N+](=O)[O-] (centres undefined) the results were ALDH1A1 inh inconclusive and KDM4E inh -11%.
For O=C1CC(c2ccccc2)CC(=O)C1Sc1ccc(Cl)cc1 (centres undefined) the results were HPGD inh inconclusive, PNC assembly inh -1, ALDH1A1 inh inconclusive and KDM4E inh 3%.
COc1ccc(CNc2ccc(-c3ccccc3OC)nn2)cc1 was read as HPGD inh 16µM*, PNC assembly inh inconclusive, ALDH1A1 inh -9% and KDM4E inh 3%.
CC(C)CC(=O)NC(=S)Nc1sc2c(c1C(N)=O)CCC2 was read as ALDH1A1 inh 1.4µM* and KDM4E inh -14%.
For CC(=O)Nn1cc2c(c1-c1ccccc1)c(=O)n(C)c(=O)n2C the results were HPGD inh inconclusive, PNC assembly inh -138*, ALDH1A1 inh inconclusive and KDM4E inh inconclusive.
Screening O=C(O)CCSCC(=O)c1ccc2c(c1)OCCO2 returned HPGD inh -7%, PNC assembly inh 0, ALDH1A1 inh 15µM* and KDM4E inh -2%.
For O=C(O)C1CCCN1C(=O)c1cncc(Br)c1 (centres undefined) the results were HPGD inh 2%, PNC assembly inh -13, ALDH1A1 inh 20µM* and KDM4E inh 5%.
Screening CN(C(=O)CSC1=NC2C(N=N1)c1cc(Br)ccc1N2C)C1CCCCC1 (centres undefined) returned ALDH1A1 inh 6% and KDM4E inh 4%.
CSc1nnc2c3cc(C)ccc3n(Cc3ccccc3)c2n1 was read as HPGD inh inconclusive, PNC assembly inh -6, ALDH1A1 inh 14µM* and KDM4E inh -3%.
CC1N(O)C(c2ccc(Cl)cc2Cl)N(O)C1(C)C (centres undefined) was read as HPGD inh -3%, PNC assembly inh 16, ALDH1A1 inh 14µM* and KDM4E inh inconclusive.
Screening Cc1cc(C)cc(NC(=O)c2ccc(CSc3nnc(C)s3)cc2)c1 returned HPGD inh -19%, PNC assembly inh 21, ALDH1A1 inh -3% and KDM4E inh 7%.
For N#Cc1cnn(CC2CCCCC2)c1N the results were HPGD inh -11%, PNC assembly inh -97*, ALDH1A1 inh 5% and KDM4E inh -11%.
Screening CCOc1ccc2nc(NC(=O)CSc3nnnn3C3CCCCC3)sc2c1 returned HPGD inh -28%, PNC assembly inh 29, ALDH1A1 inh 8.9µM* and KDM4E inh inconclusive.
Screening Cc1cc(Br)ccc1OCC(=O)N1CCCCCC1 returned HPGD inh 40µM*, PNC assembly inh 13, ALDH1A1 inh inconclusive and KDM4E inh -4%.
COc1ccc(-c2csc(C3=C(O)CN(CCCN4CCCC4=O)C3=N)n2)cc1OC was read as ALDH1A1 inh inconclusive and KDM4E inh -8%.
`Cc1cc(/C=C(\C#N)C(=O)OCC(=O)Nc2ccc(OC(F)F)cc2)c(C)n1CC(C)C` gave HPGD inh inconclusive, PNC assembly inh -29, ALDH1A1 inh inconclusive and KDM4E inh 1%.
For Cc1cccc(Nc2nnc(SC/C(O)=C(\C#N)c3nc4ccccc4[nH]3)s2)c1 the results were HPGD inh inconclusive, PNC assembly inh inconclusive, ALDH1A1 inh inconclusive and KDM4E inh -6%.
For COC(=O)C/C=C\[C@@H](C)[C@@H](/C=N\OC[C@@H](O)[C@H]1O[C@H]2OC(C)(C)O[C@H]2[C@@H]1O)OC the results were ALDH1A1 inh -4%[13.5 µM].

Screening results: PubChem BioAssay, National Center for Advancing Translational Sciences (NCATS)
